# Source: paper PMC4336329 (PLoS ONE, 2015)
# Out of some 310,000 compounds screened, about 14,000 (4.5%) showed an effect of 50% or more. The effect is printed as a negative number. The entries come from a sample that favours strong results as a whole.
# Molecular target: human ether-à-go-go-related gene (hERG) potassium channel (human, UniProt Q12809)
# Experiment: primary screen, population patch clamp on CHO cells stably expressing hERG; higher = less effect of the substance
# 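Note: peak tail current of the secondary pulse compared with the same well before compound.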
# Chain of human ether-à-go-go-related gene (hERG) potassium channel (Q12809 whole entry, looked up): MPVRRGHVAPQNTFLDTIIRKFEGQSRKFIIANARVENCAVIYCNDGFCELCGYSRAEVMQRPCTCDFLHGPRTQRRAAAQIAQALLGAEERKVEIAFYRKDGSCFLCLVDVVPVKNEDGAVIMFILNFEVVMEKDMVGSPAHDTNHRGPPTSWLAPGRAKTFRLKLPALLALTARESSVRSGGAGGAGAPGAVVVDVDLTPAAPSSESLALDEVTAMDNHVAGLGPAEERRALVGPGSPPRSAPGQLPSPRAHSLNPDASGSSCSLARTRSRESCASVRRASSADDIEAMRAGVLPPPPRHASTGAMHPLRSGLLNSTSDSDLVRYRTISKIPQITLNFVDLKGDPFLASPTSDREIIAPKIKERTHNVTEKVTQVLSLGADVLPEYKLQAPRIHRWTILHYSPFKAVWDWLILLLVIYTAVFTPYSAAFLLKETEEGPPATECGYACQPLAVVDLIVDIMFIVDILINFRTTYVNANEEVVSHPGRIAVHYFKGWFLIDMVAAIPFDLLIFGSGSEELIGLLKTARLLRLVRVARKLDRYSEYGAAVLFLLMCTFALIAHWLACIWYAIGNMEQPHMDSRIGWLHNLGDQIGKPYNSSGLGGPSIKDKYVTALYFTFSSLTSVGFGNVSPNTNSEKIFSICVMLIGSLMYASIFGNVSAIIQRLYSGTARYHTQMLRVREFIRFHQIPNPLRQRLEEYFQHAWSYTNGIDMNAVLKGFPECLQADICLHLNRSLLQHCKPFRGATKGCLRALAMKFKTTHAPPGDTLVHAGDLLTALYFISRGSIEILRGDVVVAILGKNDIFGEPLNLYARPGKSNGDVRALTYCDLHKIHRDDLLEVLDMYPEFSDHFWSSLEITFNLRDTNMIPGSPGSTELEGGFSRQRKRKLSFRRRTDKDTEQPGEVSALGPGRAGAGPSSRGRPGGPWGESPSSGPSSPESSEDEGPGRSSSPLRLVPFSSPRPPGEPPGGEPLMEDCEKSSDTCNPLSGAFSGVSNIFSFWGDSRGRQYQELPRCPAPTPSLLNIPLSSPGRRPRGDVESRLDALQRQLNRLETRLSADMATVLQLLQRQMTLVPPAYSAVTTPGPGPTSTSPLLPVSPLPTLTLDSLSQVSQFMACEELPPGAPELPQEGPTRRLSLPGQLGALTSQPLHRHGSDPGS
row,SMILES,"hERG current change (%, negative = inhibition) at 10uM [%]"
1,CCCCC[C@H](O)/C=C/C1=C(CCCCCCC(=O)O)C(=O)CC1,17.9
2,COc1ccc2[nH]c(CN3CCN(CC=C(C)C)C(CCO)C3)c(C)c2c1 (stereo not drawn),-17.1
3,CCOC(=O)C/C(C)=N\Nc1ccc([N+](=O)[O-])cc1[N+](=O)[O-],-40.2
4,CCCCC(=O)N1CCN(c2nc3ccc(Cl)cc3s2)CC1,-71.1
5,COc1ccc(OC)c(CN2CCN(C(=O)c3ccc(NS(=O)(=O)c4cccc([N+](=O)[O-])c4)cc3)CC2)c1,-70.6
6,CCCCCCCNC(=O)C1(CC2CC(c3cccc(Br)c3)=NO2)CCN(C(=O)C2(C)CC2)CC1 (stereo not drawn),-26
7,Cc1cc(Cl)ccc1C1=CC(=O)C[C@H](c2ccc(F)cc2)C1,15.7
8,CCN(CC)CCN(Cc1cc2cc3c(cc2[nH]c1=O)OCO3)C(=S)NCc1ccco1,-55.8
9,Cc1c(OCc2ccc([N+](=O)[O-])cc2)ccc2c3c(c(=O)oc12)CCC3,0.652
10,COc1ccc(CN(C(=O)CN2C(=O)NC3(CCC(C)CC3)C2=O)C(C)Cc2cccs2)cc1 (stereo not drawn),-68.7
11,CC(Nc1nc(N2CCNCC2)nc2ccccc12)c1ccccc1 (stereo not drawn),-66.2
12,COCC(C)NCc1cc(Br)ccc1OC.O=C(O)C(=O)O (stereo not drawn),8.73
13,CN(C)C(=O)c1cc(Cl)ccc1Sc1cc(Cl)ccc1Cl,-6.03
14,Cc1[nH]c2ccccc2c1C(=O)C(=O)NC1CC(=O)N(c2ccc(F)cc2)C1 (stereo not drawn),-51.9
15,COc1ccc(C2(c3ccc(OC(C)=O)cc3OC(C)=O)CC(c3ccccc3)NC(=S)N2)cc1 (stereo not drawn),-50.2
16,CC(C)CC(C(=O)NC1CCCC1)N(Cc1cccs1)C(=O)c1snc(C(N)=O)c1N (stereo not drawn),-40.5
17,Cc1ccc(C(c2nnnn2CC2CCCO2)N2CCN(Cc3ccccc3)CC2)cc1 (stereo not drawn),-74.9
18,CCCCOc1ccc(C)cc1CN(CCO)CCO.Cl,1.6
19,CCCCCC(O)CCC(=O)NNC1=CC(=O)CC(C)(C)C1 (stereo not drawn),13.9
20,COc1cc(C)nc(N2CCCC(C(=O)NC3CCC(C)CC3)C2)n1 (stereo not drawn),-0.336
21,CCc1ccc(C(=O)C(C)OC(=O)C2COc3ccccc3O2)cc1 (stereo not drawn),-18.9
22,O=C(Nc1nc2ccccc2s1)C1CC(=O)N(c2ccccc2)C1 (stereo not drawn),-11.2
23,O=C(NNc1ccccc1)C(=O)NNS(=O)(=O)c1ccc(CCCl)cc1,2.82
24,COc1ccc(C(=O)NC2CCN(CC(=O)NC3CCCCC3)CC2)cc1,-17.3

row,SMILES,"hERG current change (%, negative = inhibition) at 10uM [%]"
1,O=C(Cn1cnc2ccccc2c1=O)NCCC(=O)N1CCN(c2ccccc2)CC1,-7.6
2,O=C(NCc1ccccc1)C1(CC2CC(c3ccccc3)=NO2)CCNCC1 (stereo not drawn),-7.21
3,CCN(C1CCS(=O)(=O)C1)S(=O)(=O)c1ccc2ccccc2c1 (stereo not drawn),-10.5
4,COc1ccc(C(=O)N/N=C(\C)c2ccc3c(c2)C2C=CCC2C(c2ccccc2)N3)cc1 (stereo not drawn),-1.79
5,COc1ccc(CCN2CC(C(=O)N(C)Cc3ccc(C)o3)CCC2=O)cc1 (stereo not drawn),-6.77
6,O=C(NNC(=O)c1ccccc1OCc1ccccc1Cl)c1csc(N2CCOCC2)n1,31
7,Brc1ccc2nc(-c3cccs3)c(NCC3CCCO3)n2c1 (stereo not drawn),-52.6
8,N=C(N)Cc1ccccc1Sc1ccccc1.O=C(O)/C=C\C(=O)O,-1.09
9,CCn1nc(C)c(CN2CCC(n3nccc3NC(=O)CCCc3ccccc3)CC2)c1C,-60.1
10,OC(CNCC1(N2CCCCC2)CCCCC1)COc1ccc(Cl)cc1Cl (stereo not drawn),-73.7
11,O=C(COC(=O)Cc1cccc(C(F)(F)F)c1)NCC1CCCO1 (stereo not drawn),1.46
12,COc1ccc(S(=O)(=O)N2CC(O)CC2C(=O)Nc2cccnc2)cc1 (stereo not drawn),11.1
13,COc1ccc(NC(=O)CSc2nccn2Cc2ccco2)cc1OC,11.3
14,O=C(CN1C(=O)CC(c2ccco2)Sc2ccccc21)NCc1ccc2c(c1)OCO2 (stereo not drawn),-37.1
15,O=C(Nc1ccccc1N1CCCC1)c1ccc2c(c1)OCO2,-3.23
16,CSc1ccccc1NC(=O)CSCc1ccc(C)cc1,-7.79
17,COc1cc(=O)n(C)c2ccccc12,-4.88
18,O=C(CCn1c(=O)[nH]c2ccccc2c1=O)Nc1ccccc1,16.4
19,Cc1cc(C)cc(OCC(=O)NNC(=O)c2ccccn2)c1,-34.6
20,Cc1cc(-c2nnc3n2N=C(c2ccc(-c4ccccc4)cc2)CS3)n[nH]1,-15.7
21,COc1ccc(-c2nc(C#N)c(N3CCC(C(N)=O)CC3)o2)cc1OC,-10.3
22,CN(C)c1ccc(/C=N/NC(=O)c2ccc(-n3cnnn3)cc2)cc1,10.8
23,CC1CCN(CC(=O)Nc2nccs2)CC1,13.6
24,O=C(O)c1ccccc1-c1cc2ccccc2[nH]1,19.7

row,SMILES,"hERG current change (%, negative = inhibition) at 10uM [%]"
1,CC(C)CC(=O)Nc1c(C(=O)N2CCN(Cc3ccccc3)CC2)oc2ccccc12,-20.9
2,COc1ccc(N2CCN(C3CCCN(Cc4cccc(OC)c4)C3)CC2)cc1 (stereo not drawn),-64.4
3,Cc1cc(C)c2nc(NNC(=O)c3cc(-c4cccs4)nc4ccccc34)sc2c1,18.3
4,CCCCCNc1nc(NCCCO)c(C#N)c2c1CN(C)CC2,-75.2
5,c1ccc(NC2=NCCN2CCC2CCCC2)cc1,-24
6,COc1ccc2ccccc2c1-c1sc(Nc2ccccc2)n[n+]1-c1ccc(F)cc1.[Cl-],-57.4
7,Cc1n[nH]c(C)c1S(=O)(=O)NCCc1ccc(Cl)cc1,5
8,O=C(CN(Cc1ccccc1)C(=O)c1csnn1)NCc1ccccc1,8.5
9,O=C(NCCN1CCOCC1)c1ccc2c(c1)N(Cc1ccc(F)cc1)C(=O)c1ccccc1S2(=O)=O,0.647
10,O=C(Cc1cn2ccsc2n1)Nc1nc2c(s1)CCCC2,-0.221
11,COc1ccc(/C=N/NC(=O)CN(c2ccc(OC)cc2)S(=O)(=O)c2ccccc2)cc1,-7.15
12,CC(=O)Nc1ccc(CN2CCCC(C(=O)c3cccc(C(F)(F)F)c3)C2)cc1 (stereo not drawn),-20.7
13,Cc1cc(Nc2cccc(C(F)(F)F)c2)n2nc(C)nc2n1,-51.8
14,COc1ccc(NC(=O)CSc2nc3c([nH]c4ccccc43)c(=O)n2C)c(OC)c1,19
15,CC(C)Cn1cnc2c1c(=O)n(C)c(=O)n2C,27.8
16,O=C(c1ccc(Cl)cc1)N1CCCCC(Cl)C1=O (stereo not drawn),7.57
17,CSc1ccc(C(=O)C2CCCN(C(=O)c3ccc(C)nc3)C2)cc1 (stereo not drawn),-22.4
18,O=C(CSc1nnc(-c2cccs2)o1)N1CCCc2ccccc21,3.02
19,COc1ccc(Cn2cc([N+](=O)[O-])nc2C)cc1[N+](=O)[O-],-2.26
20,Cc1cccc(NC(=O)c2sc3nc4c(c(-c5ccco5)c3c2N)CCC4)c1,-3.19
21,COc1ccc(C(=O)NNC(=O)CNC(=O)C2CCCCC2)cc1,14
22,COc1ccc2cc(CN(C(=O)Nc3ccccc3)C3CCCC3)c(=O)[nH]c2c1,-60.5
23,Cc1ccc(CN2CCN(Cc3cnn(-c4ccc(Cl)cc4)c3)CC2CCO)o1 (stereo not drawn),-69.8
24,Cc1cccc(-c2ncc(CN3CCCC(CO)(Cc4ccccc4C)C3)cn2)c1 (stereo not drawn),-11.4

row,SMILES,"hERG current change (%, negative = inhibition) at 10uM [%]"
1,CCOC(=O)C1=C(C)N=C2SCCC(=O)N2C1c1cccs1 (stereo not drawn),-10.2
2,CC(C)C[C@@H](CSc1ccccc1)N1CCN(CC(C)C)CCC1=O,-75
3,COCCCNc1nc2c(c(=O)[nH]c(=O)n2C)n1CC(O)COc1ccccc1C (stereo not drawn),-7.62
4,CCOC(=O)c1ccc(NC(=O)CN(C)S(=O)(=O)c2ccc(OC)cc2)cc1,6.82
5,COc1ccc(NC(=O)CN(Cc2ccccc2)Cc2ccccc2)cc1S(N)(=O)=O,-36.7
6,OCCN1CCN(c2nc(-c3ccccc3)c3cc(Br)ccc3n2)CC1,-47.7
7,Cc1cc(F)ccc1NC(=O)CCCN(C)S(=O)(=O)c1ccc(F)cc1,-5.3
8,CCOC(=O)C1CCN(C(C)C(=O)c2c[nH]c3ccccc23)CC1 (stereo not drawn),-42.2
9,Cc1cccc(C)c1NC(=O)C(c1cccs1)N(Cc1ccco1)C(=O)Cn1nnc2ccccc21 (stereo not drawn),14.4
10,O=C(COc1ccc2ccccc2c1)N1CCCC1,-13.3
11,Cc1cccc(NC(=O)CCc2nnc3ccc(NCc4ccco4)nn23)n1,6.78
12,COc1ccc(Cc2nnc(NC(=O)c3ccco3)s2)cc1OC,5.42
13,NC(=O)C1CCN(Cc2nc(-c3ccccc3)no2)CC1,-14.1
14,CCOC(=O)C1(CCCc2ccccc2)CCN(C(=O)c2cnn(CC)c2)CC1,-64.2
15,CCCCN(CC)Cc1ccc(CNC(=S)Nc2ccccc2F)o1,-16.3
16,CC(C)(C)OC(=O)c1c(N)n(Cc2ccco2)c2nc3ccccc3nc12,-5.55
17,N=c1c2c(ncn1CCCO)Oc1c(ccc3ccccc13)C2c1ccccc1 (stereo not drawn),-70.4
18,CC1CCCCN1S(=O)(=O)c1ccc(NC(=O)c2cccs2)cc1 (stereo not drawn),-11.3
19,O=C1CC[C@H](OCc2ccccc2)CCN1[C@H](CSc1ccccc1)Cc1ccccc1,-51
20,Cl.Nc1nonc1C(=O)NCCNCc1c(OCc2ccccc2F)ccc2ccccc12,-11.9
21,C=CCC(=O)NC1CC(C)(C)Cc2c1cnn2-c1ccccc1C (stereo not drawn),4.35
22,c1cnc(SCCOc2cccc3ccccc23)nc1,-8.05
23,Cc1ccc(S(=O)(=O)N2CCC(C(=O)NN3CCCCC3)CC2)cc1,4.16
24,COc1ccc(OC)c2nc(-c3ccc4c(c3)OCO4)ccc12,10.4
